Bioassay records from PubChem.
The list is not random: actives were taken first. Their share in the collection is about 9.3%.
SMN2 splice enh: increases expression of the SMN2 splice variant | HEK293 SMN2-luciferase splicing reporter, luminescence, 30-36 h | Potency, µM (series often up to 46.1 µM), inactives show at the top dose activity change, positive = activation, most hits filed as activators | 210,000 compounds, 2.8% hits | AID 1458; note: % of control where 0% means no effect; nearly all actives have a fitted effect of over 55% in size
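HEK293 cells carry an SMN2 […]–luciferase reporter in which exon 7 inclusion puts luciferase in frame. Cells were plated 10-12 h before compound addition, then incubated 30-36 h at 37C. ONE-Glo luminescence was read; sodium butyrate at 4.5 mM final served as control.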
FLuc counter: inhibits or activates purified firefly luciferase, miR-21 counter-screen. purified FLuc, Km substrates, luminescence inhibition. Potency, µM (titrated, usually from 57.5 µM), without a hit: at the top dose activity change, negative = inhibition, hits mostly inhibitors. 360,000 compounds, 6.9% hits;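 note: plate controls were vehicle for no effect and reference inhibitor for full effect; nearly all actives have a fitted effect of over 55% in size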
Target sequence (P08659 whole entry, looked up): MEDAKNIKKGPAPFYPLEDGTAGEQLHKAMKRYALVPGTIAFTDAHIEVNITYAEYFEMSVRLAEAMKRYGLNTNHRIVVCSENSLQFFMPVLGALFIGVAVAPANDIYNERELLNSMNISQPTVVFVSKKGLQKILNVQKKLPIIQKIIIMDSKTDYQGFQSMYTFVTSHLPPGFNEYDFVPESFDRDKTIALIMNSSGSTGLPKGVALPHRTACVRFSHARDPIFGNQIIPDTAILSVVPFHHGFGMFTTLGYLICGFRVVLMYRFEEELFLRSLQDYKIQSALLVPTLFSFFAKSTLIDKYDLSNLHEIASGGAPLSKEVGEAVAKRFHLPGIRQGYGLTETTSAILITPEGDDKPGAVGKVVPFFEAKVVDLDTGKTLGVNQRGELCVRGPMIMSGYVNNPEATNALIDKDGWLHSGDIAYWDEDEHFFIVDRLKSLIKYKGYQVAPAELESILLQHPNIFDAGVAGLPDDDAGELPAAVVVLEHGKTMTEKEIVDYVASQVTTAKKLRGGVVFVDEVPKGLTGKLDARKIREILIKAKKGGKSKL
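Purified P. pyralis luciferase (10nM final) with 10uM D-luciferin and 10uM ATP (Km levels) in 50mM Tris acetate pH 7.5, 10mM Mg acetate, 0.01% Tween-20, 0.05% BSA; qHTS 6-point titration, ~60 µM downward; luminescence read.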
ELG1 repair inh: ELG1-dependent DNA repair inhibition; HEK293T ELG1-luciferase reporter, luminescence, 16 h; DNA damage induced by 5-fluorouridine; Potency, µM (top dose mostly 46.1 µM), inactives show top-dose activity change, negative = inhibition, usual class: inhibitors; 330,000 compounds, 2.3% hits; note: % is set by controls: 0 for no effect and ±100 for the full control effect; nearly all actives have a fitted effect of over 55% in size
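Quantitative HTS, concentration-response format. 2,000 cells/well co-treated with 5-fluorouridine and compound, 16 hr in 5% CO2 at 37 °C; ONE-Glo luminescence read after 30 min.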
Rab9 promoter act: activates the Rab9 promoter; Huh7 Rab9 promoter-luciferase reporter, luminescence, 24 h; Potency, µM (titrated, usually from 9.22 µM), for the others: at the highest dose activation, negative = inhibition, usual class: activators; 320,000 compounds, 2.8% hits; note: % of control where 0% means no effect; nearly all actives have a fitted effect of over 60% in size
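Luciferase signal after 10 min detection reagent at ambient indicates Rab9 promoter upregulation; stably transfected Huh7 cells were treated 24 h with compound in DMSO at 37 °C, 5% CO2.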
NPC1 promoter act: NPC1 promoter activation; Huh7 NPC1 promoter luciferase reporter, 24 h; AID 485313; 320,000 compounds, 2.4% hits; Potency, µM (series often up to 9.22 µM), inactives show at the top dose activation, actives largely listed as activators; note: % of control where 0% means no effect; nearly all actives have a fitted effect of over 60% in size
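Luciferase expression driven by the NPC1 promoter was measured in stably transfected Huh7 cells after a 24 h compound incubation, using a luciferase reagent and a luminescence read.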
ELG1 genotoxic: induces genotoxicity in HEK293T cells with luciferase-tagged ELG1. 330,000 compounds, 1.3% hits. Potency, µM (doses to about 46 µM), inactives show top-dose activity change, positive = activation, usual class: activators. HEK293T ELG1-luciferase reporter, luminescence, 16 h; note: % of control where 0% means no effect; nearly all actives have a fitted effect of over 60% in size
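ELG1-luciferase HEK293T cells, 2,000/well; compound pinned in; 16 hr, 37 °C, 5% CO2; ONE-Glo, 30 min RT; luminescence on CCD imager.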
* = called active by the depositor; ? = inconclusive; / = not tested or not shown. Calls come from the whole dose curve; as a rule, active = well fitted curve in the direction sought with a large enough effect; inconclusive = small, poorly fitted or top-dose-only effect, or another doubt; inactive = no such curve, though single readings can be large; an effect the other way counts as inactive or inconclusive. Potency is the fitted concentration of half-maximal effect.

SMILES	SMN2 splice enh	FLuc counter	ELG1 repair inh	Rab9 promoter act	NPC1 promoter act	ELG1 genotoxic
Clc1cccc(/C=N/Nc2ncnc3ccccc23)c1	?	4.8µM*	?	4µM*	?	?
COc1ccccc1NC(=O)CSc1nnc(NC(=O)NC2CCCCC2)s1	/	2.4µM*	/	/	/	/
CCOC(=O)Cc1csc(NC(=O)c2ccc(S(=O)(=O)N3CCCCC3)cc2)n1	-24%	-1%	-34%	-7%	-7%	-6%
CN(C)Cc1ccccc1-c1cncnc1NCc1cccnc1	0%	/	/	/	/	/
O=C(OCc1ccc(Br)cc1)c1cccc(S(=O)(=O)N2CCCC2)c1	/	0%	-3%	-6%	-4%	-2%
O=C(COc1ccccc1)NNc1c2ccccc2nc2ccccc12	/	-6%	21µM*	-25%	-33%	0%
Cc1ccc(-c2nc3ccccc3o2)cc1NC(=O)c1ccc2c(c1)OCO2	/	?	?	-4%	?	7.3µM*
Cc1nnsc1C(=O)Nc1ccc(S(=O)(=O)N2CCC(C)CC2)cc1	/	2%	7.3µM*	-18%	-11%	3%
Cc1ccc2nc(/C(C#N)=C\c3ccc(N4CCOCC4)o3)[nH]c2c1	4µM*	0.43µM*	?	1.8µM*	2.2µM*	?
COCCN(C(=O)COC(=O)CSc1ccc(Cl)cc1)c1c(N)n(Cc2ccccc2)c(=O)[nH]c1=O	/	-1%	15%	0%	-4%	-1%
CN(C(=O)c1ccco1)c1nnc(C23CC4CC(CC(C4)C2)C3)s1	16µM*	9.5µM*	?	?	?	?
O=C(/C=C/c1cccs1)c1cc(Br)ccc1OC(=O)N1CCOCC1	-50%	-3%	16µM*	-14%	-7%	-13%
Cc1cccc(-c2noc(CCc3ccccc3)n2)c1	24%	12µM*	?	2.8µM*	?	?
Cc1sc(NC(=O)CSc2nnc(CCNC(=O)c3cccs3)n2C)nc1-c1ccccc1	?	-1%	16µM*	0%	-3%	-6%
O=c1oc2cc(Cl)ccc2n1CSc1nc2ccccc2s1	25%	8.5µM*	?	?	?	15µM*
CC(=O)NC(=O)c1ccc(-c2ccc(Cl)cc2)o1	/	5.4µM*	?	19%	-2%	10%
Cc1ccc(/C=C2/NC(=O)N(c3ccccc3)C2=O)o1	-4%	?	?	?	26%	?
CCOc1ccc(-c2cn(-c3ccc(C)cc3)c(SCC(=O)Nc3ccc(C)cc3)n2)cc1	/	-5%	/	/	/	/
COc1ccc(NC(=O)CCc2c(C)nc3nc(CNC(=O)OC(C)(C)C)nn3c2C)cc1OC	-8%	0%	/	/	/	/
COc1ccc(-c2nc3ccc(Cl)cn3c2Nc2ccc(C)cc2)cc1	10%	-6%	/	/	/	/
CCOc1cc(/C=C2\SC(=S)N(Nc3ccccc3)C2=O)ccc1O	-9%	6.7µM*	?	5%	?	?
COc1cccc2sc3cc(NCCCN4CCOCC4)ccc3c(=O)c12	/	/	13%	/	/	6%
COc1ccc(Cl)c2sc(N(Cc3cccnc3)C(C)=O)nc12	/	2%	3%	-1%	-9%	6%
CC(NC(=O)COC(=O)c1ccc(OCC2CCCO2)cc1)c1ccccc1Cl (configuration not stated)	/	-3%	-15%	0%	-4%	0%
Cc1nn(-c2ccccc2)c(Cl)c1/C=N/NC(=O)c1ccc(CNc2ccccc2)o1	?	2.1µM*	?	5%	15%	1%
O=C(Nc1cccnc1Cl)c1cc2c(s1)-c1ccccc1OC2	/	?	29%	?	?	11%
O=C(O)CCCn1cc(NC(=O)c2sc3ccccc3c2Cl)cn1	/	27µM*	19%	-4%	-2%	3%
